Measurements from PubChem BioAssay (NCATS).
“And” between values parts separate entries of the source, which are not always exact repeats. Equal entries are not always repeated. Records with an inconclusive call do not appear. A call without a number means that no potency is given here. Values without a mark were called inactive. The source made the active and inactive calls. Unless noted, calls come from the whole dose curve; as a rule, active = well fitted curve in the direction sought with a large enough effect; inconclusive = small, poorly fitted or top-dose-only effect, or another doubt; inactive = no such curve, though single readings can be large; an effect the other way counts as inactive or inconclusive.

What was measured:
[1] = Primary qHTS for inhibitors of La Crosse Virus (LACV) - induced cell death in SH-SY5Y cells (AID 1508616);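 note: top concentration of the series differs between compounds; higher means more rescue of cells from virus-induced death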
Procedure, shortened: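 Cytopathicity rescue screen: compounds pinned onto SH-SY5Y cells, which are then infected with LACV (MOI 0.01) and held 6 days at 37C. Percent activity is scaled between infected DMSO control and uninfected DMSO control.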

[2] = molecular target: Calcium and integrin-binding protein 1 (Homo sapiens) (UniProt Q99828); test: Primary qHTS for Identification of Calcium Integrin Binding Protein 1 (CIB1) Competitor (AID 1508620);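 note: GST tagged CIB1 binding a fluorescein labelled alphaIIb integrin peptide tracer; top concentration of the series differs between compounds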
Calcium and integrin-binding protein 1 (Homo sapiens), sequence (Q99828 whole entry, looked up): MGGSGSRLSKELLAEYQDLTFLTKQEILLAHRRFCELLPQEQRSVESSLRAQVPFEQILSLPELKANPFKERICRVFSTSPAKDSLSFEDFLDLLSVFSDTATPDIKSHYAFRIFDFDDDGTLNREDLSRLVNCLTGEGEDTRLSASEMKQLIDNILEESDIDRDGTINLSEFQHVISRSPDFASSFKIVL
Procedure, shortened: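 Fluorescence polarization competition: CIB1-GST (1 uM final) preincubated with compound 15 min at room temperature, then FITC-labeled alphaIIb peptide (100 nM final) added for another 15 min. Polarization read at Ex 480/Em 540.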

[3] = Primary qHTS for small molecule stabilizers of the endoplasmic reticulum resident proteome: Secreted ER Calcium Modulated Protein (SERCaMP) assay (AID 1508630)
Procedure, shortened: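 The SH-SY5Y reporter protocol was run at 3 concentrations up to 38.3 uM (primary) or 11 concentrations (follow-up): 16 h compound, 100 nM thapsigargin for 4 h, then extracellular luciferase luminescence.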

[4] = A High-Content qHTS Against Drug Library for the Identification of Small Molecules that Inhibit DYT1 Early Onset Primary Dystonia-Associated Cell Pathology (AID 1645839; calls by dose curve; note: series mostly up to about 46 µM)
Procedure, shortened: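 Induced EGFP-delE TorsinA cells are imaged after 48 h of compound treatment. Punctate fusion-protein distribution gives the %pathology value, while nuclei counts flag toxicity. Wild-type EGFP-hTOR1A cells define the normal pattern.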

[5] = molecular target: Cytochrome P450 2D6 (Homo sapiens) (UniProt P10635); test: Cytochrome P450 family 2 subfamily D member 6 (CYP2D6) small molecule antagonists: luciferase biochemical (cell-free) qHTS assay (AID 1645840; active = well fitted curve in the direction sought with a large enough effect in the repeat runs; an effect the other way counts as inactive or inconclusive; note: nearly all actives have a fitted effect of over 55% in size; note: potency is the fitted concentration of half-maximal effect; for activity change, negative = inhibition: series mostly up to about 57 µM)
Cytochrome P450 2D6 (Homo sapiens), sequence (P10635 whole entry, looked up): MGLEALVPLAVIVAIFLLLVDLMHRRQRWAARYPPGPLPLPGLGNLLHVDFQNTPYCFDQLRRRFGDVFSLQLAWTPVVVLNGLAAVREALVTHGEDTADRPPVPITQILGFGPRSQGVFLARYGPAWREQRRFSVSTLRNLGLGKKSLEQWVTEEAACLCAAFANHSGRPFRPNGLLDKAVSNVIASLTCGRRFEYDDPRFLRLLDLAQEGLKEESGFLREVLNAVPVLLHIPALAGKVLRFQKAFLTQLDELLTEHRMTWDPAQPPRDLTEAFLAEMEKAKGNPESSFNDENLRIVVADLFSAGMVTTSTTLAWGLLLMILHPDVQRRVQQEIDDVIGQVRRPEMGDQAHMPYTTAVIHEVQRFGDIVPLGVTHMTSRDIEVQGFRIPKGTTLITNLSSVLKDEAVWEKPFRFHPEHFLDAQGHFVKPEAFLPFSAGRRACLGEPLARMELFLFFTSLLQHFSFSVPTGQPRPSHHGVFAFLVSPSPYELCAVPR
Procedure, shortened: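 P450-Glo CYP2D6 system: proluciferin substrate converted by enzyme to luciferin, read by luminescence proportional to activity. Enzyme-substrate mix with compound 10 min at room temperature, then NADPH regeneration 1 h before detection reagent.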

[6] = molecular target: Cytochrome P450 2C9 (Homo sapiens) (UniProt P11712); test: Cytochrome P450 family 2 subfamily C member 9 (CYP2C9) small molecule antagonists: luciferase biochemical (cell-free) qHTS assay (AID 1645842; active = well fitted curve in the direction sought with a large enough effect in the repeat runs; an effect the other way counts as inactive or inconclusive; note: nearly all actives have a fitted effect of over 55% in size; note: potency is the fitted concentration of half-maximal effect; for activity change, negative = inhibition: series mostly up to about 57 µM)
Cytochrome P450 2C9 (Homo sapiens), sequence (P11712 whole entry, looked up): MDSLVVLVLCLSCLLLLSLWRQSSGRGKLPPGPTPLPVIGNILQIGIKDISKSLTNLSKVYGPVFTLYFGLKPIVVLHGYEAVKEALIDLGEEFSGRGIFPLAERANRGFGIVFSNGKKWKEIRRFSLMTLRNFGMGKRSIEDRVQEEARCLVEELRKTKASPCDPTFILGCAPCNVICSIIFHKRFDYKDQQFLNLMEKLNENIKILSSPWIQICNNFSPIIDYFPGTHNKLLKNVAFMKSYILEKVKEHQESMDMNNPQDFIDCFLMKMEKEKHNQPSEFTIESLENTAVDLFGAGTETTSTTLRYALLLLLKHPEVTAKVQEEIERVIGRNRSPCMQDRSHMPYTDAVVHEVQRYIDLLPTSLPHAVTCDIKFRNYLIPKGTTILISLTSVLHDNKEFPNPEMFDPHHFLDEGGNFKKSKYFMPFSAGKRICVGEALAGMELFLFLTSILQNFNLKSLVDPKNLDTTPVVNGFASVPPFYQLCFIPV
Procedure, shortened: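 P450-Glo CYP2C9 system: proluciferin substrate with enzyme in mix containing 0.4% BSA, 10 min at room temperature, then NADPH regeneration solution added and incubated 1 h at 37C. Detection reagent stopped reaction; luminescence read after 20 min as RLU.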

[7] = Primary qHTS for inhibitors of nuclear receptor binding SET domain protein 2 (NSD2) in an isogenic RCH-ACV NSD2 p.E1099K mutant (9B) (AID 1645876); note: nearly all actives have a fitted effect of over 70% in size; note: potency is the fitted concentration of half-maximal effect
[8] = Primary qHTS for inhibitors of nuclear receptor binding SET domain protein 2 (NSD2) in an RCH-ACV wild type WT cells (2C) (AID 1645877); note: nearly all actives have a fitted effect of over 70% in size; note: potency is the fitted concentration of half-maximal effect
[9] = Confirmatory qHTS for small molecule stabilizers of the endoplasmic reticulum resident proteome: Secreted ER Calcium Modulated Protein (SERCaMP) assay (AID 1508628); note: nearly all actives have a fitted effect of over 40% in size; note: potency is the fitted concentration of half-maximal effect
Procedure, shortened: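 GLuc-SERCaMP-expressing SH-SY5Y cells, pretreated 16 h with compound, are challenged with thapsigargin to empty ER calcium stores; after 4 h, coelenterazine is added directly to the medium and luminescence is imaged.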

[10] = Cell Viability qHTS for small molecule stabilizers of the endoplasmic reticulum resident proteome (AID 1508629); details: cell viability counter-screen, 100 nM thapsigargin for final 4 h;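 note: human SH-SY5Y neuroblastoma cells carrying the GLuc-SERCaMP reporter; compound exposure about 46 h in total before the viability read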
[11] = molecular target: N-terminal Xaa-Pro-Lys N-methyltransferase 1 (Homo sapiens) (UniProt Q9BV86); test: Confirmatory qHTS for Inhibitors of N-terminal methyltransferase 1 (NTMT1): MTaseGlo Assay (AID 1645874); details: NTMT1 enzyme, MTase-Glo SAH luminescence; note: potency is the fitted concentration of half-maximal effect; nearly all actives have a fitted effect of over 65% in size
N-terminal Xaa-Pro-Lys N-methyltransferase 1 (Homo sapiens), sequence (Q9BV86 whole entry, looked up): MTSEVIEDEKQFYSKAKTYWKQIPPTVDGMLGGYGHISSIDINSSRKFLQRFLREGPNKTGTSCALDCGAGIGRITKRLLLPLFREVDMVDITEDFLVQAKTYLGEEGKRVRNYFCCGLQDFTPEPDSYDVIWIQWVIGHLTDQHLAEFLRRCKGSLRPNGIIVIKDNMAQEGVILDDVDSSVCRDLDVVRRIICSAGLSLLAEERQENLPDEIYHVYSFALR
Procedure, shortened: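 MTase-Glo luminescence measured SAH formed by 125 nM NTMT1 from 100 uM SAM and 1 uM SPKRIA peptide over 30 min at room temperature, following 15 min compound preincubation. Percent inhibition against no-enzyme and DMSO controls gave 4-parameter Hill fits.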

## CC(C)(C)c1nnc(NS(=O)(=O)c2ccc(N)cc2)s1
[1]
  Potency: inactive
[2]
  Potency: inactive
[3]
  Potency: inactive
[4]
  Potency: inactive
[5]
  Potency: inactive
[6]
  Potency: inactive
[7]
  Potency: inactive
[8]
  Potency: inactive

## Cc1c(N)c(=O)n(-c2ccccc2)n1C
[1]
  Potency: inactive
[2]
  Potency: inactive
[3]
  Potency: inactive
[4]
  Potency: inactive
[5]
  Potency: inactive
[7]
  Potency: inactive
[8]
  Potency: inactive

## CNC(=O)c1c(I)c(NC(=O)CCCCC(=O)Nc2c(I)c(C(=O)O)c(I)c(C(=O)NC)c2I)c(I)c(C(=O)O)c1I
[1]
  Potency: inactive
[2]
  Potency: inactive
[3]
  Potency: inactive
[4]
  Potency: inactive
[5]
  Potency: inactive
[6]
  Potency: inactive
[7]
  Potency: inactive
[8]
  Potency: inactive

## O=C(CCN1CCN(CCO)CC1)N1c2ccccc2Sc2ccc(C(F)(F)F)cc21
[1]
  Potency: inactive
[2]
  Potency: inactive
[3]
  Potency: inactive
[4]
  Potency: inactive
[5]
  Potency: inactive
[6]
  Potency: inactive
[7]
  Potency: inactive
[8]
  Potency: inactive

## S=c1[nH]c2ccccc2s1
[1]
  Potency: inactive
[2]
  Potency: inactive
[3]
  Potency: inactive
[5]
  Potency: 29.1 µM (active)
[6]
  Potency: 15.9 µM (active)

## O=C(/C=C/c1ccccc1)NCCO
[1]
  Potency: inactive
[2]
  Potency: inactive
[3]
  Potency: inactive
[6]
  Potency: 5.49 µM (active)

## Nc1c(CC(=O)O)cccc1C(=O)c1ccc(Br)cc1
[1]
  Potency: inactive
[2]
  Potency: inactive
[4]
  Potency: inactive
[5]
  Potency: inactive
[6]
  Potency: inactive

## c1ccc2sc(SN3CCOCC3)nc2c1
[1]
  Potency: inactive
[2]
  Potency: inactive
[3]
  Potency: inactive
[4]
  Potency: inactive
[5]
  Potency: inactive
[6]
  Potency: 10.7 µM (active) and 15.5 µM (active)
[7]
  Potency: inactive
[8]
  Potency: inactive

## CCCCCCCCCCCCCCCC(=O)OC(C)C
[1]
  Potency: inactive
[2]
  Potency: inactive
[3]
  Potency: inactive
[4]
  Potency: inactive
[6]
  Potency: inactive
[7]
  Potency: inactive
[8]
  Potency: inactive

## CCCCC1C(=O)N(c2ccccc2)N(c2ccc(O)cc2)C1=O (stereo not drawn)
[1]
  Potency: inactive
[2]
  Potency: inactive
[3]
  Potency: inactive
[6]
  Potency: 8.71 µM (active)
[7]
  Potency: 0.531 µM (active)
[8]
  Potency: 0.531 µM (active)

## Cc1[nH]cnc1CN1CCc2c(c3ccccc3n2C)C1=O
[1]
  Potency: inactive
[2]
  Potency: inactive
[3]
  Potency: inactive
[4]
  Potency: inactive
[5]
  Potency: 7.76 µM (active)
[6]
  Potency: 1.55 µM (active)
[7]
  Potency: inactive
[8]
  Potency: inactive

## O=C(Nc1ccc(C(=O)O)c(O)c1)c1ccccc1
[1]
  Potency: inactive
[2]
  Potency: inactive
[3]
  Potency: inactive
[4]
  Potency: inactive
[5]
  Potency: 13.8 µM (active)
[7]
  Potency: inactive
[8]
  Potency: inactive

## CN(C)c1ccc(N=NS(=O)(=O)O)cc1
[1]
  Potency: inactive
[2]
  Potency: inactive
[9]
  Potency: inactive
[10]
  max response: 4.58%
[5]
  Potency: 2.37 µM (active)
[6]
  Potency: 0.728 µM (active)

## C/C(=N\O)c1ccc(OCC(=O)N2CCCCC2)cc1
[1]
  Potency: inactive
[2]
  Potency: inactive
[3]
  Potency: inactive
[4]
  Potency: inactive
[5]
  Potency: inactive
[6]
  Potency: inactive
[7]
  Potency: inactive
[8]
  Potency: inactive

## Cc1c(Nc2ncccc2C(=O)O)cccc1C(F)(F)F
[1]
  Potency: inactive
[2]
  Potency: inactive
[3]
  Potency: inactive
[5]
  Potency: inactive
[6]
  Potency: inactive
[8]
  Potency: inactive

## Cc1ccc2c(n1)Oc1ccc(C(C)C(=O)OCC(=O)N(C)C)cc1C2 (stereo not drawn)
[1]
  Potency: inactive
[2]
  Potency: inactive
[3]
  Potency: inactive
[4]
  Potency: inactive
[7]
  Potency: inactive
[8]
  Potency: inactive

## COc1ccc(/C=C/C(=O)Nc2ccccc2C(=O)O)cc1OC
[1]
  Potency: inactive
[2]
  Potency: inactive
[9]
  Potency: 39.8 µM (active)
[7]
  Potency: inactive
[8]
  Potency: inactive

## COc1cc2c3cc1Oc1cc(ccc1O)C[C@@H]1c4c(cc(OC)c(O)c4Oc4ccc(cc4)C[C@@H]3N(C)CC2)CC[N+]1(C)C
[1]
  Potency: inactive
[2]
  Potency: inactive
[3]
  Potency: inactive
[4]
  Potency: inactive
[5]
  Potency: inactive
[6]
  Potency: inactive
[7]
  Potency: inactive
[8]
  Potency: inactive

## Clc1ccccc1-c1nc(-c2ccncc2)no1
[1]
  Potency: inactive
[2]
  Potency: inactive
[3]
  Potency: inactive
[4]
  Potency: inactive
[5]
  Potency: 3.47 µM (active)
[6]
  Potency: 5.49 µM (active)
[11]
  Potency: 25.1 µM (active)

## O=C(O)Cc1ccc(-c2ccccc2)cc1
[1]
  Potency: inactive
[2]
  Potency: inactive
[3]
  Potency: inactive
[4]
  Potency: inactive
[5]
  Potency: inactive
[6]
  Potency: inactive
[8]
  Potency: inactive

## CC(C(=O)O)c1ccc(C(=O)c2cccs2)cc1 (stereo not drawn)
[1]
  Potency: inactive
[2]
  Potency: inactive
[3]
  Potency: inactive
[4]
  Potency: inactive
[5]
  Potency: inactive
[6]
  Potency: 7.76 µM (active)

## O=C(O)c1cc(O)c(O)c(O)c1
[1]
  Potency: inactive
[2]
  Potency: inactive
[4]
  Potency: inactive
[5]
  Potency: inactive
[6]
  Potency: inactive

## O=C(O)Cc1cccc(-c2cc(CCCCCCc3ccc(O[C@H]4O[C@H](CO)[C@@H](O)[C@H](O)[C@@H]4O)c(-c4cccc(CC(=O)O)c4)c3)ccc2O[C@H]2O[C@H](CO)[C@@H](O)[C@H](O)[C@@H]2O)c1
[1]
  activity change: -19% [at 0.0343 µM]
[2]
  activity change, negative = inhibition: -8.49% [at 1.07 µM]
[3]
  activity change, negative = inhibition: -18.9% [at 0.478 µM]
[4]
  % pathology change, negative = correction: -6.26% [at 0.369 µM]
[5]
  activity change, negative = inhibition: -6.59% [at 0.91 µM]
[6]
  activity change, negative = inhibition: 11.7% [at 0.91 µM]
[7]
  activity change, negative = viability loss: 9.79% [at 0.588 µM]
[8]
  outcome: inactive [at 0.588 µM]

## Cc1c(C(=O)O)c(O)cc2c1C(=O)c1c(O)c([C@@H]3O[C@H](CO)[C@@H](O)[C@H](O)[C@H]3O)c(O)c(O)c1C2=O
[1]
  Potency: inactive
[2]
  Potency: inactive
[9]
  Potency: 44.7 µM (active)
[4]
  Potency: inactive
[5]
  Potency: inactive
